Data reported in PubChem BioAssay AID434970 (Sanford-Burnham Center for Chemical Genomics, 2010).
About 310 (2.8%) of roughly 11,000 compounds were called active. The sample holds actives, similar compounds and a random draw of the others, so the mix is not that of the screen. No stated cut-off is given here; in the data, active means activity change below about -85%; inactive means the rest.

Tested on: intestinal alkaline phosphatase [Mus musculus]
Assay: mouse intestinal phosphatase enzyme activation – biochemical, luminescence, single concentration, confirmation (AID 434970)
Details: purified mouse IAP, CDP-Star luminescence, 30 min, at 10 µM; activation factor: measured here: IAP activation factor, stronger effect = higher value; activity change, negative = activation: stronger effect = lower value

`C[C@]12c3[nH]c4cc(-c5ccco5)ccc4c3CCN1C(=O)[C@@H](CC(=O)NCCN1CCOCC1)C[C@@H]2C(=O)N1CCOCC1` was tested. Which activation factor did it give?
Its activation factor is 0.997.

What about the activity change, negative = activation of the same compound?
The activity change, negative = activation was 0.25% (inactive).

Which activation factor does the source give for `O=C(Nc1cccc(S(=O)(=O)N2CCCCC2)c1)Nc1ccc(Cl)cc1Cl` here?
Its activation factor is 4.41.

And the activity change, negative = activation?
The activity change, negative = activation was -341% (active).

Which activation factor does the source give for `Cc1cc(NC(=O)Cn2c(=O)c3c(ncn3CC(C)C)n(Cc3ccccc3)c2=O)no1` here?
The activation factor was 1.09.

And the activity change, negative = activation?
Its activity change, negative = activation is -9.3% (inactive).

With `CN1CC2([N+](=O)[O-])CC=C(Oc3ccccc3)C([N+](=O)[O-])(C1)C2` (stereo unspecified) as the compound, how does the activation factor read?
Its activation factor is 0.919.

What about the activity change, negative = activation of the same compound?
The activity change, negative = activation was 8.05% (inactive).

Which activation factor does the source give for `O=C(C1CCCN1C(=O)c1cccs1)N1CCN(Cc2ccc3c(c2)OCO3)CC1` (stereo unspecified) here?
Its activation factor is 0.924.

What about the activity change, negative = activation of the same compound?
The activity change, negative = activation was 7.55% (inactive).

Which activation factor does the source give for `CCSc1nc(N)c2c(C)c(C)sc2n1` here?
The activation factor was 1.11.

What about the activity change, negative = activation of the same compound?
Its activity change, negative = activation is -10.9% (inactive).

Which activation factor does the source give for `C#CCOCCOCCOCCNc1nc(N2CCN(C(=O)CCCCCCCCCCNC(=O)Cn3cc(C[C@@H](C)O)nn3)CC2)nc(N2CCN(C(=O)CCCCCCCCCCNC(=O)[C@H](CCCCN)n3cc(C[C@@H](C)CC)nn3)CC2)n1` here?
The activation factor was 2.76.

And the activity change, negative = activation?
Its activity change, negative = activation is -176% (active).

Which results are given for `COc1ccccc1NS(=O)(=O)c1cccc(NC(=O)Nc2ccc(Cl)cc2)c1`?
activation factor: 1.92; activity change, negative = activation: -92.2% (active)

Which activation factor does the source give for `COc1cc(OC)cc(C(=O)Nc2c(F)cccc2F)c1` here?
The activation factor was 1.02.

And the activity change, negative = activation?
The activity change, negative = activation was -1.9% (inactive).

`Cc1ccc2c(c1)N(CCC(=O)NCc1cccs1)C(=O)C(C)O2` (stereo unspecified) was tested. Which activation factor did it give?
The activation factor was 1.03.

And the activity change, negative = activation?
Its activity change, negative = activation is -2.7% (inactive).

Which results are given for `Cc1ccc(-c2nnn(CC(=O)NC3CCN(Cc4ccccc4)CC3)n2)cc1`?
activation factor: 1.04; activity change, negative = activation: -4.25% (inactive)

`Cc1ccc(S(=O)(=O)N2CCN(C(=O)CSc3nc4ccccc4c(=O)[nH]3)CC2)c(C)c1` was tested. Which activation factor did it give?
Its activation factor is 1.1.

What about the activity change, negative = activation of the same compound?
The activity change, negative = activation was -10.3% (inactive).

Which results are given for `S=C(Nc1ccc(Cl)cc1)NC1CC2CCC(C1)N2Cc1ccccc1` (stereo unspecified)?
activation factor: 1.64; activity change, negative = activation: -64% (inactive)

How did the activation factor turn out when `Cc1ccccc1-c1cc(C(=O)NCc2cccc(Br)c2)n(CC2CC(c3cccnc3)=NO2)n1` (stereo unspecified) was run?
Its activation factor is 1.56.

And the activity change, negative = activation?
The activity change, negative = activation was -55.5% (inactive).

Which results are given for `COc1ccc(C2=NOC(Cn3nc(-c4ccccc4)cc3C(=O)NCc3ccc(C)cc3)C2)cc1` (stereo unspecified)?
activation factor: 1.57; activity change, negative = activation: -57.5% (inactive)

With `COCCn1c(-c2cc(OC)c(OC)c(OC)c2)nc2oc3ccccc3c(=O)c2c1=O` as the compound, how does the activation factor read?
The activation factor was 0.931.

What about the activity change, negative = activation of the same compound?
Its activity change, negative = activation is 6.9% (inactive).

How did the activation factor turn out when `CC(=O)c1ccc(NC(=O)Nc2ccc3c(c2)N(C)C(=O)CS3)cc1` was run?
The activation factor was 1.28.

And the activity change, negative = activation?
The activity change, negative = activation was -28.4% (inactive).

With `Cc1ccc(N=C2NC(=O)CS2)cc1` as the compound, how does the activation factor read?
Its activation factor is 0.925.

What about the activity change, negative = activation of the same compound?
Its activity change, negative = activation is 7.5% (inactive).

With `O=C(Nc1cc(Cl)cc(Cl)c1)Nc1cnccn1` as the compound, how does the activation factor read?
The activation factor was 1.97.

What about the activity change, negative = activation of the same compound?
The activity change, negative = activation was -96.5% (active).

Which results are given for `O=C(CC1CCCC1)Nc1nnc(C2CC2)s1`?
activation factor: 0.933; activity change, negative = activation: 6.65% (inactive)

For `CN1CCN(NC(=O)Nc2cc(Cl)cc(Cl)c2)CC1`, which activation factor is on record?
The activation factor was 2.2.

And the activity change, negative = activation?
The activity change, negative = activation was -120% (active).

`CCCCNC(=S)Nc1ccc(Oc2ccccc2)cc1` was tested. Which activation factor did it give?
The activation factor was 1.71.

And the activity change, negative = activation?
Its activity change, negative = activation is -70.5% (inactive).

`CC(=O)c1cccc(NC(=O)NC(C)C2CCCO2)c1` (stereo unspecified) was tested. Which activation factor did it give?
Its activation factor is 1.12.

What about the activity change, negative = activation of the same compound?
The activity change, negative = activation was -12.2% (inactive).
